Source: PubChem BioAssay (several laboratories)
PKD1 inh: PKD1 (human) kinase inhibition; AID 797; inhibition, % (concentration not given with the values); 200,000 compounds, 0.056% hits; PKD1 kinase fluorescence polarization assay; Q15139; in the data active means inhibition above about 50%
zVAD death inh: blocks zVAD induced death of L929 cells | L929 zVAD necroptosis rescue, ATP luminescence, 24 h; with zVAD 60 µM | viability rescue, % at 10 µM | 220,000 compounds, 0.38% hits | AID 1377;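 active means activation, scaled between plate controls, above about 75%, limit read from the data; inactive means activation under that limit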;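 further: 0% = zVAD with DMSO and 100% = DMSO alone without zVAD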
Redox H2O2 prof: compounds producing H2O2 with reducing agent – biochemical, NIH compound library profiling, artefact control for MLSCN library redox annotation, primary screen; DTT-dependent redox cycling H2O2, phenol red/HRP absorbance; 100% = 100 µM peroxide control, 0% = buffer; activation, % at 10 µM; 200,000 compounds, 0.03% hits; AID 878;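 active means activation of at least 50% relative to the plate's high and low controls in the primary single-dose screen; inactive means activation below 50%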;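 further: compound incubated with DTT at 0.8 mM final as the reducing agent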
TNF death inh: blocks TNF-alpha induced death of Jurkat FADD-/- cells; Jurkat FADD-/- TNF necroptosis rescue, ATP luminescence, 24 h; 0 = TNF only, 100 = no-TNF cells; activation (protection from cell death), % at 10 µM; 220,000 compounds, 0.068% hits;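 active means activation, meaning protection from cell death, of at least 50% relative to plate controls; inactive means activation below 50%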;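 further: necroptosis triggered by 40 ng/mL TNF-alpha added together with compound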
PERK inhibitor: blocks human PERK kinase; Q9NZJ5; CHO PERK-DD fusion, SEAP luminescence translation reporter; inhibition, % at 5.6 µM; 220,000 compounds, 0.17% hits;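 active means inhibition above the mean inhibition of all tested compounds plus 3 SD, set separately per screening campaign, cut at about 2.9% in these data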;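 further: PERK kinase domain activated by AP20187 dimerizer at 100 nM; 0% = DMSO with dimerizer and 100% = rapamycin at 8.4 µM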
WT yeast gro inh: growth inhibition of WT yeast, mitochondrial fusion screen; mitochondrial fusion phenotypic screen, WT strain; inhibition, % at 10 µM; 190,000 compounds, 2.1% hits; AID 1362; in the data active means inhibition above about 58%; tested in S. cerevisiae
zVAD death conf: confirmed blocker of zVAD induced death in L929 cells | shares compounds with zVAD death inh | L929 zVAD-induced necroptosis rescue, ATP luminescence, 24 h | activation (protection from necroptosis), % at 10 µM | 760 compounds, 16% hits | AID 463117;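 active means mean protection from necroptosis of at least 50% over duplicate tests; inactive means mean protection below 50%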;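 further: 0% = cells with zVAD alone and 100% = vehicle cells without zVAD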
* marks the source's active call; other numbers are inactive results; . = not tested or not shown. The list is not random: actives were taken first. Their share in the collection is about 2.4%.

SMILES	PKD1 inh	zVAD death inh	Redox H2O2 prof	TNF death inh	PERK inhibitor	WT yeast gro inh	zVAD death conf
Cc1ccc(S(=O)(=O)Nc2ccc(NC(=O)Nc3cccc(C(F)(F)F)c3)cc2)cc1	-6.3	-0.1	0.2	7.6	-0.7	15.6	.
O=C(NC1CCCCCCC1)c1cc(COc2ccc3ncccc3c2)on1	-2.6	76.4*	-2.2	-6.3	0.6	17.1	-0.4
Cc1ccc(N=Nc2c(N)[nH]n3c(=O)cc(C)nc23)cc1	-12.3	76.5*	0.1	1.6	0.6	-10.6	0.1
Clc1ccc(/C=N/Nc2ccccn2)cc1	-3.2	80.7*	-0.1	18.1	-0.4	21.3	44.6
Cc1csc(NC(=O)CSc2nsc(SCC(=O)Nc3nc(C)cs3)c2C#N)n1	-5.4	75.5*	0.4	-6.7	-1.7	3.8	53.4*
CC(=O)Nc1ccc(/C=N/Nc2nc3ccccc3[nH]2)cc1	5.0	88.4*	0.4	-3.1	0.1	-14.1	2.1
CN1CCN(c2ccccc2NC(=O)c2cc3ccccc3o2)CC1	4.1	77.6*	2.7	2.6	-0.6	-20.2	31.1
CNc1ncc(C(=O)c2ccc(F)cc2)s1	-1.6	84.7*	-2.0	6.9	1.1	18.3	3.9
CCOC(=O)c1ccccc1NC(=O)C1CC(=O)N(c2ccccc2)C1 (stereo not drawn)	-4.5	1.2	-0.4	-0.1	-0.7	13.1	.
CC(C)c1ccc(NC(=O)N2CCc3ccccc3C2)cc1	-1.2	75.8*	-2.7	3.9	2.2	11.5	1.5
CC(=O)Nc1ccc(-c2csc(Nc3ncccn3)n2)cc1	5.1	79.8*	0.0	4.1	0.1	-7.2	0.9
O=C(NCCCN1CCCC1=O)C1CCCO1 (stereo not drawn)	1.0	1.6	0.1	0.3	2.0	13.8	.
O=c1oc2ccccc2n1CSC1=NCCS1	1.5	100.9*	0.4	61.0*	0.0	-4.2	1.3
CCOC(=O)Nc1ccc2c(c1)ncn2C1CCCCC1	-4.3	83.5*	-2.0	0.6	-0.6	-0.6	16.7
C=C1C(=O)O[C@@H]2[C@H]1[C@@H](OC(=O)/C(C)=C/C)C/C(C)=C\C(=O)/C=C(\C)[C@@H]2O	.	83.8*	.	2.0	.	.	5.5
COC(=O)c1ccc(NC(=O)Nc2ccc(OC)c(OC)c2)cc1	0.3	82.5*	2.4	1.2	0.4	-11.8	0.8
CCOC(=O)c1ccc(NC(=S)N2CCSC2c2ccc(OC)cc2)cc1 (stereo not drawn)	-11.4	0.1	-0.1	1.2	0.2	11.1	.
Cn1nc(C(F)(F)F)c(CO)c1Sc1ccc(F)cc1	3.0	0.9	-0.1	1.9	0.3	-1.5	.
O=C(Nc1ccc(Cl)cc1C(F)(F)F)c1ccccc1	1.1	0.4	0.1	-1.4	1.0	-6.5	.
Fc1ccc(-c2nnc(Cc3ccc(Cl)cc3)o2)cc1	.	-0.6	.	1.8	-0.4	.	.
CCCNC(=O)C(=O)NCCC1=CCCCC1	-5.4	0.7	0.2	5.0	1.7	-2.2	.
CCN1C(=O)N(CC)C2C1N(CO)C(=O)N2CO (stereo not drawn)	-6.5	0.9	-0.8	0.3	-0.1	0.2	.
Cc1cc(NCCCN2CCOCC2)n2ncc(-c3ccc(Cl)cc3)c2n1	2.3	84.4*	-0.8	-1.2	-0.3	29.5	1.0
COC(=O)c1ccsc1NC(=O)c1ccccc1	-3.3	1.4	-0.7	-0.2	0.9	-49.8	.
Cc1cnc(N)c2c(=O)oc3ccccc3c12	9.9	84.3*	-1.4	-0.7	0.7	14.9	3.3
SMILES	PKD1 inh	zVAD death inh	Redox H2O2 prof	TNF death inh	PERK inhibitor	WT yeast gro inh	zVAD death conf
O=C(COc1ccc(/C=N/NC(=O)C(=O)N2CCCCCC2)cc1)Nc1ccccc1Cl	-22.6	78.2*	0.0	0.3	0.2	-2.0	44.9
Cc1ccc(NS(=O)(=O)c2ccc(OCC(N)=O)cc2)cc1	-1.3	0.5	-0.3	1.6	2.4	-5.6	.
CC12CCC(C(=O)NCc3cccnc3)(OC1=O)C2(C)C (stereo not drawn)	5.9	0.6	-0.4	-1.9	-0.2	-0.8	.
COc1cc(C2Nc3c(F)cccc3C3C=CCC32)cc(Br)c1OC (stereo not drawn)	-7.2	0.8	1.0	-0.5	-1.1	11.9	.
COc1ccc(C(=O)OCC(=O)NC(=O)NC(C)C)cc1OC	-8.2	77.1*	-1.8	-0.1	0.3	6.3	1.5
CN(C)S(=O)(=O)Oc1ccc(C(=O)Nc2cccc(C(F)(F)F)c2)cc1	2.5	79.2*	-2.1	-3.8	0.0	-4.4	3.3
C(=N/Nc1nccs1)/c1cccnc1	-7.1	78.1*	0.0	6.8	0.0	3.6	3.5
O=C(Nc1ccc(Cl)c(Cl)c1)c1cccc(S(=O)(=O)NCc2cccnc2)c1	8.8	76.8*	0.6	-4.8	-0.1	76.4*	2.0
CC(C)c1ccccc1NC(=S)NCc1ccccc1F	-2.6	-0.4	-0.2	-4.0	0.3	-6.1	.
O=C(c1ccc(F)cc1)n1ccc(-c2cnc(-c3ccccc3)s2)n1	-8.7	83.2*	0.2	5.8	0.6	-24.4	-0.5
O=C(Nc1ccc(Cl)cc1)N1N=CCC1c1ccccc1 (stereo not drawn)	.	79.3*	.	92.1*	2.6	.	25.1
C=CCOC(=O)Nc1snnc1C	-10.5	-0.1	-5.6	-0.2	0.1	-26.7	.
CCOc1cc(/C=N/NC(=O)c2cc(-c3cccnc3)nc3ccccc23)ccc1O	-6.7	1.0	0.4	0.7	1.2	-4.1	.
Cc1ccc(Nc2nc(-c3c(C)nc4ncccn34)cs2)cc1	-19.5	-0.1	0.9	-19.2	0.8	-3.8	.
CCN(CC)Cc1cc2[nH]c3c4ccc(Cl)cc4ncc3c2cc1OC	.	80.9*	.	-28.6	0.6	.	73.1*
Cc1c(CN2CCCC(C(=O)c3cccc(OC(C)C)c3)C2)c(=O)n(-c2ccccc2)n1C (stereo not drawn)	-1.0	-1.3	-0.4	1.2	-1.6	3.0	.
COc1ccc(/C=N/Nc2cc(OC)ncn2)cc1	-0.3	78.0*	0.3	5.5	0.5	4.5	28.4
CN(c1cccc(NC(=O)c2ccc(C(C)(C)C)cc2)c1)S(C)(=O)=O	4.7	77.2*	-0.7	-1.9	1.7	22.8	36.3
COCCNC(=O)C(c1ccc(F)cc1)N(C(=O)CCC(=O)Nc1nccs1)c1ccc(C)cc1 (stereo not drawn)	0.0	-0.2	-0.4	-0.5	0.1	-5.5	.
COCCNC(=O)c1cc(S(=O)(=O)N2CCOCC2)ccc1SCc1cccc(OC)c1OC	1.6	1.3	1.5	2.7	0.2	-7.4	.
Cc1ccc(C)c(NC(=O)C2C(c3ccccc3)C2(Cl)Cl)c1 (stereo not drawn)	-4.2	-0.2	-5.0	-1.5	0.1	9.5	.
Nc1ccccc1Nc1cc(-c2ccccc2)[nH]n1	-7.5	91.4*	-1.3	-12.5	0.8	35.7	88.7*
c1cncc(-c2nc(NCCCn3ccnc3)c3ccccc3n2)c1	-6.4	75.1*	0.0	1.1	0.3	-10.4	32.4
C=C(C)COc1ccc(-c2nc(N)nc(C)c2-c2ccc(OC)cc2)c(O)c1	-8.8	.	0.9	4.7	-0.9	-6.2	.
